# Only some compounds are listed: those with a hit (about 2.2% of all), similar ones and a draw of the others.
# APP 5UTR inh = inhibitors of APP translation via 5'UTR reporter, primary screen, APP 5'UTR luciferase, SH-SY5Y cells; inhibition, % at 2 µM; SH-SY5Y APP 5'UTR-luciferase reporter, luminescence; hit rate 0.82% among 190,000;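 active means inhibition above a set limit, derived from the sample mean plus 3 SD, cut at about 45% in these data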
# aSyn UTR inh = MLPCN primary screen, SNCA 5' untranslated region | alpha-synuclein 5'UTR reporter, inhibitor activity | inhibition, % (tested at 7.5 µM) | hit rate 0.82% among 300,000 | AID 1813, 2009; in the data active means inhibition above about 60%;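 further: H4 neuroglioblastoma cells stably carrying SNCA 5'UTR luciferase fusion; 0% = DMSO wells and 100% = positive control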
# IEC-6 tox = cytotoxicity in IEC-6 intestinal epithelial cells, primary screen, cytotoxicity control for KLF5 inhibitor project, cell-based, luminescence. IEC-6 cytotoxicity, luminescence viability. inhibition, % at 5 µM. hit rate 0.78% among 290,000. AID 1825, 2009; in the data active means inhibition above about 22%;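 further: 0% = plate median of test compound wells and 100% = cytotoxic reference compound wells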
# KLF5 inh = KLF5 expression inhibitors, primary screen, DLD-1 cells, luminescence. DLD-1 KLF5 promoter-luciferase reporter. inhibition, % at 5 µM. hit rate 0.23% among 290,000. AID 1700, 2009;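 active means inhibition above a per-plate limit of that plate's mean compound inhibition plus 3 SD, cut at about 60% in these data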;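 further: 0% = DMSO wells and 100% = LY294002 at 200 µM; higher means less KLF5 promoter-driven luciferase light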
# Ba/F3 V617F tox = reduced viability of JAK2V617F-dependent Ba/F3 cells, primary screen, JAK2V617F inhibitor project, cell-based, Ba/F3 EpoR-JAK2V617F, luminescence; ATP luminescence; AID 1446, 2008; hit rate 1.1% among 220,000; inhibition, % at 5.6 µM;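 active means inhibition above the campaign mean plus 3 SD over all tested compounds, cut at about 24% in these data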;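 further: cytokine-independent growth of Ba/F3 cells driven by EpoR plus mutant JAK2; 0% = DMSO-treated cells and 100% = JAK inhibitor I control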
# BaF3 parental = parental Ba/F3 cell viability inhibition, counter-screen for JAK2V617F inhibitor project, murine pro-B, CellTiter-Glo luminescence; CellTiter-Glo ATP luminescence; inhibition, % at 5.6 µM; hit rate 1.1% among 220,000; AID 1486, 2009;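 active means inhibition above a per-campaign cutoff, the mean inhibition of all tested compounds plus 3 SD, cut at about 27% in these data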;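 further: 0% = DMSO wells and 100% = JAK Inhibitor I control wells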
# BaF3 tox 2 = parental Ba/F3 cell viability inhibition, counter-screen for JAK2V617F inhibitor project, murine pro-B, CellTiter-Glo luminescence. shares compounds with Ba/F3 V617F tox. cells kept alive by added IL-3. inhibition, % at 5.6 µM. hit rate 31% among 580. AID 1520, 2009;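 active means cell growth inhibition above the hit limit set in the earlier mutant JAK2 cell screen, cut at about 27% in these data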;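 further: plate controls were DMSO-treated cells for no effect and JAK Inhibitor I control wells for full effect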
# JAK2V617F conf = viability loss in Ba/F3 EpoR-JAK2V617F cells, confirmation, JAK2V617F inhibitor project, cell-based, luminescence, triplicate. hit rate 66% among 580. inhibition, % at 5.6 µM. shares compounds with Ba/F3 V617F tox. CellTiter-Glo luminescence;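 active means mean inhibition above the hit cutoff derived in the earlier primary screen, cut at about 25% in these data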;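 further: 0% = DMSO-treated cells and 100% = JAK inhibitor I control wells; higher means lower luminescence from reduced cell ATP and viability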
# Numbers without * were called inactive; . = not tested or not shown.
SMILES,APP 5UTR inh,aSyn UTR inh,IEC-6 tox,KLF5 inh,Ba/F3 V617F tox,BaF3 parental,BaF3 tox 2,JAK2V617F conf
CCOc1ccc(N2C(=O)CCC2=O)cc1,-12,17,0,-30,-4,0,.,.
CC1(C)CC(=O)/C(=C(/O)CCCN2C(=O)c3ccccc3C2=O)C(=NC(C)(C)C)C1,-8,-2,0,-17,0,7,.,.
COc1ccc(S(=O)(=O)N(NC2=NS(=O)(=O)c3ccccc32)C(=O)C(C)C)cc1,-2,-19,2,3,-3,5,.,.
COc1ccc(/C=C2\SC(=S)N(CCC(=O)NC3CCCC3)C2=O)cc1OC,.,5,8,4,.,.,.,.
COc1ccc(N=Nc2n(C)c3ccccc3[n+]2C)cc1,.,103*,18,37,26*,22,35*,22
CC1CC(C)CN(CC(=O)NCCc2ccc(S(N)(=O)=O)cc2)C1 (stereo unspecified),-9,22,3,-2,4,8,.,.
CC(=O)Nc1ccc2nc(CN3CCC(CO)(CCc4ccccc4)CC3)ccc2c1,.,-5,-1,-20,4,1,.,.
Cc1ccc(Cl)cc1N1CCN(S(=O)(=O)c2cc3c(cc2C)NC(=O)CO3)CC1,.,-14,0,-5,.,.,.,.
Cn1cc(CN2CCN(c3ccc(Cl)cn3)CC2)c(-c2ccccc2F)n1,7,5,-2,-24,-1,-1,.,.
Cc1c(C(=O)O)[nH]c2c1C(=O)CC(c1ccccc1)C2 (stereo unspecified),-10,-13,3,-1,-2,2,.,.
Cc1cccc(OCC(O)Cn2c(=N)n(Cc3ccccc3)c3ccccc32)c1 (stereo unspecified),.,9,5,-32,26*,6,3,32*
COc1cccc(CN2CC(C(=O)N(C)CCCC3CCCC3)CCC2=O)c1 (stereo unspecified),.,-7,-5,-23,.,.,.,.
O=C(Nn1c(-c2ccc(F)cc2)nc2ccccc2c1=O)c1cccnc1,-18,1,4,-7,66*,1,-5,14
O=C(Cn1c(-c2ccccc2)c[n+]2ccsc12)c1ccc([N+](=O)[O-])cc1,-33,-50,2,-44,5,15,.,.
Cc1ccc(C)c(S(=O)(=O)Nc2ccc3scnc3c2)c1,5,-61,17,16,35*,20,16,33*
O=C(NC1C=CS(=O)(=O)C1)c1sc2ccccc2c1Cl (stereo unspecified),-11,-58,0,-19,27*,4,-4,59*
Nc1cccc(C2=Nc3cccc4cccc(c34)N2)c1,4,-17,-6,-2,53*,7,-7,-10
COc1cc2c(cc1OC)C(C)N(C(=O)CCNC(=O)c1ccccc1)CC2 (stereo unspecified),.,7,-2,-19,.,.,.,.
CCCCN1CN(Cc2ccccc2)CNC1=S,2,11,-3,3,41*,5,1,10
O=C(O)CC(NC(=O)Nc1ccccc1)c1ccc(OC2CCCC2)cc1 (stereo unspecified),2,-8,3,-4,33*,4,-4,-6
Oc1ccc(/C=N/Nc2nc(N3CCCC3)nc(N3CCCC3)n2)cc1O,-7,-24,1,-11,46*,5,71*,98*
Nc1ccc2nc(-c3cc(Cl)c(N)c(Cl)c3)[nH]c2c1,-44,-279,6,-90,24*,20,31*,53*
CC1=CC(C)(C)N(S(=O)(=O)c2ccc(C)cc2)c2ccccc21,20,41,5,9,30*,11,46*,94*
O=C1CC(c2ccc(O)cc2)Oc2cc(O)cc(O)c21 (stereo unspecified),-6,-18,-12,-20,-3,0,.,.
CCOc1ccc(C(=O)N/N=C/c2c(C)[nH]c(=O)[nH]c2=O)cc1,.,13,-2,-21,-1,4,.,.
SMILES,APP 5UTR inh,aSyn UTR inh,IEC-6 tox,KLF5 inh,Ba/F3 V617F tox,BaF3 parental,BaF3 tox 2,JAK2V617F conf
Cc1c(Cc2ccccc2)c(=O)oc2c(O)c(O)ccc12,-4,-23,4,-3,44*,1,2,64*
C=CCc1cccc(/C=N/NC(=O)c2ccccc2Br)c1O,16,2,22,-35,-3,4,.,.
COc1ccc(NC(=O)CCCc2nnc3n(C)c(=O)c4sccc4n23)cc1,.,16,2,-23,.,.,.,.
Cc1ccc(C(=O)NCC2CCCO2)cc1S(=O)(=O)N1CCCCC1 (stereo unspecified),.,-13,4,-33,.,.,.,.
Oc1ccc2ccccc2c1N=Nc1ccccc1F,.,-13,8,6,0,1,.,.
CC(=O)Oc1ccc(Cl)cc1/C=C/c1cc(OC(C)=O)c2ccccc2n1,1,-138,10,-19,24*,23,30*,48*
OC(c1cc(-c2ccc(Cl)cc2)nc2ccccc12)C1CCCCN1 (stereo unspecified),.,96*,34*,-12,65*,2,5,20
CCOC(=O)Cn1c2c(c(=N)c3c1CCC3)CCC2,6,7,-2,-5,0,11,.,.
C[n+]1c(-c2ccccc2)sc([S-])c1-c1ccccc1,.,-1,.,.,.,.,.,.
Cc1cc(C)n(-c2nc(NCCCN(C)C)c3c4c(sc3n2)CCCC4)n1,.,-36,8,-20,4,1,.,.
CC(C)CCNC(=O)C(c1ccco1)N(CCCO)C(=O)Cn1nnc(-c2ccc(F)cc2)n1 (stereo unspecified),-10,-17,-6,-1,49*,-2,-8,-3
O=C(OCC(=O)N1CCCc2ccccc21)c1c(F)cccc1F,.,-15,.,.,.,.,.,.
O=[N+]([O-])c1ccccc1N/N=C/c1cccc(O)c1O,.,-104,-10,-94,62*,-1,51*,96*
COc1ccc(OC)c(NS(=O)(=O)c2ccc(SC)cc2)c1,4,-161,22,6,30*,26,19,70*
Cc1c(C#N)sc2nc(-c3ccccc3)nc(N3CCCC3)c12,10,10,7,14,95*,-1,-5,-2
O=C(CCOc1ccccc1)N1CCN(c2ccc(O)cc2)CC1,.,-14,0,-19,25*,6,5,14
COc1ccc(C(CNC(=O)c2ccc(Br)o2)N2CCN(C)CC2)cc1 (stereo unspecified),.,-17,.,.,.,.,.,.
O=[N+]([O-])c1ccc(-c2ccc(/C=N/Nc3nc(N4CCCC4)nc(N4CCCC4)n3)o2)cc1,-4,-13,-9,-11,-2,-1,.,.
Cc1nc([N+](=O)[O-])c(Br)n1Cc1ccc(Cl)c(Cl)c1,21,-44,14,9,46*,-2,2,85*

# Assay outcomes (PubChem BioAssay)
